# CHRM1 agonist – agonists of human M1 muscarinic receptor. P11229. CHO-K1 hM1, Fluo-8 calcium fluorescence, agonist mode; 0% DMSO, 100% acetylcholine EC100. activation, % at 3 µM. actives 0.33% (n = 360,000). AID 588814;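 active means activation above the run's mean compound activation plus 3 SD, cut at about 16% in these data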;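 further: peak over basal fluorescence ratio within a 140 s kinetic read after compound addition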
# Target sequence (P11229 whole entry, looked up): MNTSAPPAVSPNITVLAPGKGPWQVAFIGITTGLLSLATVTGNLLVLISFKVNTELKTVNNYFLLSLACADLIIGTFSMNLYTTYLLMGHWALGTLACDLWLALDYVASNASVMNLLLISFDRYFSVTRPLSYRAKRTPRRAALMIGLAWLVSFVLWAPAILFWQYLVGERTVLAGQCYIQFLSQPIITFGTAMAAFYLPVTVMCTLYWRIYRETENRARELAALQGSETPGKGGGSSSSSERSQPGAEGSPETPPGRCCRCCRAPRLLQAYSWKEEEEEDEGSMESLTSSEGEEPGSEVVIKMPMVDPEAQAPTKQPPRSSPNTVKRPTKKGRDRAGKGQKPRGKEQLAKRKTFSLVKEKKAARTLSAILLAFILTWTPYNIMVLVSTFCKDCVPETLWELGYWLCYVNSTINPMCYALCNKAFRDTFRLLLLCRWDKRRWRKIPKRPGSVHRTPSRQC
# CHRM4 agonist – agonists of human muscarinic M4 receptor (CHRM4) | activation, % at 3 µM | actives 0.14% (n = 360,000) | AID 624127 | CHO-K1 hM4/Gqi5, Fluo-8 calcium fluorescence; vehicle 0%, full acetylcholine response 100%;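 active means activation above the run mean over all test wells plus 3 SD, cut at about 32% in these data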;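 further: peak over basal fluorescence ratio per well then scaled between controls; 0% = DMSO wells and 100% = acetylcholine at EC100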
# M4 PAM – positive allosteric modulators of human muscarinic M4 receptor | P08173 | CHO-K1 hM4/Gqi5, Fluo-8 calcium fluorescence, ACh EC20; 0% = ACh EC20, 100% = maximal ACh | activation, % at 3 µM | actives 0.4% (n = 360,000);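 active means activation above its plate's cutoff, the mean activation of sample wells plus 3 SD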
# CHRM4 antagonist – blocks acetylcholine activation of human M4 receptor; P08173; CHO-hM4 cells, ACh EC80, Fluo-8 calcium fluorescence; inhibition, % at 3 µM; actives 0.73% (n = 360,000); AID 624125;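 active means inhibition above its plate's cutoff, the mean inhibition of sample wells plus 3 SD, cut at about 27% in these data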;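 further: 0% = acetylcholine EC80 with DMSO and 100% = DMSO without agonist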
# M1 antag – antagonists of human M1 muscarinic receptor; CHO-K1 hM1, Fluo-8 calcium fluorescence, ACh EC80 antagonist; inhibition, % at 3 µM; actives 1.3% (n = 360,000);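 active means percent inhibition above its own plate's cutoff, namely the mean of that plate's compound wells plus 3 SD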;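 further: peak over basal fluorescence ratio during 140 s after agonist addition; 0% = ACh EC80 plus DMSO and 100% = DMSO alone without agonist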
# CHRM1 PAM – potentiates human M1 receptor response to acetylcholine | P11229 | CHO-K1 hM1, Fluo-8 calcium fluorescence, ACh EC20; 0% = ACh EC20, 100% = maximal ACh | activation, % at 3 µM | actives 0.088% (n = 360,000); in the data active means activation above about 19%, passing the limit was not always enough
# Numbers without * were called inactive. Rows were chosen to be rich in hits. Some 2.2% of all compounds tested hit in one or more screens of this group.
SMILES,CHRM1 agonist,CHRM4 agonist,M4 PAM,CHRM4 antagonist,M1 antag,CHRM1 PAM
O=C(NC1CCCCC1)C(c1ccco1)N(C(=O)C(F)(F)F)C1CC1 (configuration not stated),-3,0,7,-18,3,-1
COc1cc2c(cc1OC)CN(C(=O)c1cccc(S(=O)(=O)N(C)C)c1)CC2,-3,1,17,29*,-9,0
CCc1ccccc1NC(=O)C1=CC(c2cccs2)=NS(=O)(=O)N1C,-4,6,-5,2,4,-6
CCC(C)C(CO)NCCCn1cnc2c(OC)ncnc21 (configuration not stated),-1,2,-1,2,21*,-15
CN(C)S(=O)(=O)c1ccc(C(=O)Nc2ccc(CN3CCCC3)cc2)cc1,-5,1,-18,69*,41*,-18
Cn1nc(C(=O)OCC(=O)c2ccc(Cl)cc2)c2ccccc2c1=O,-1,3,16*,-6,-19,11
O=C(COc1ccc(Cl)cc1Cl)NCC(=O)N/N=C/c1c[nH]c2ccccc12,-7,0,4,-2,-14,8
Cc1nn(CCOc2ccccc2)c(=O)n1-c1c(F)cccc1F,-4,2,32*,31*,0,4
O=C(NCCc1ccccc1)c1c[nH]c2c(F)cccc2c1=O,-2,5,-6,5,-9,8
CCOc1cc(C2C(C#N)=C(N)SC(N)=C2C#N)ccc1OCCN1CCOCC1,-10,3,12,-2,0,3
Cc1cc(C)cc(NC(=O)c2nnn(Cc3cc(C)ccc3C)c2N)c1,26*,32*,-10,15,6,-3
Cc1ccc(CS(=O)(=O)c2ncc(Cl)c(C(=O)Nc3ccc(OC(F)F)cc3)n2)cc1,-3,5,-8,56*,16,2
CC(C)c1nnc(NC(=O)C2c3ccccc3Oc3ccccc32)s1,1,4,-6,0,45*,-19
Cc1noc(C)c1C(=O)OCC(=O)NC1CCCCC1C (configuration not stated),-3,0,-1,0,-9,5
O=C(c1cnn2c(C(F)F)cc(C3CC3)nc12)N1CCCC1,2,-3,34*,21,-6,0
Cc1cccc(NC(=O)c2oc3ccc(S(=O)(=O)N4CCOCC4)cc3c2C)c1C,0,18,-20,29*,30,-12
c1ccc(CCC2CCCCN2Cc2nc(-c3ccc4c(c3)OCO4)no2)nc1 (configuration not stated),-3,16,-21,11,35*,-14
CN(C)CCCn1c(SCc2c(Cl)cccc2Cl)nnc1-c1ccncc1,-11,4,22*,15,-13,7
Fc1cccc(/C=N/Nc2ncnc3nc[nH]c23)c1,-4,1,0,-1,-10,7
CC1(C(=O)NS(=O)(=O)c2ccccc2Cl)CCN1C(=O)C/C=C/c1ccccc1 (configuration not stated),-2,-1,3,-9,-10,7
CCN1CCN(CCCNC(=O)C2CCCN(c3nnc(-n4cccc4)s3)C2)CC1 (configuration not stated),-5,0,27*,-10,-6,4
Cc1cc(C)cc(-n2ncc3c2CCCC3NC(=O)c2cc(C)n(C)n2)c1 (configuration not stated),-1,13,-7,-15,-3,2
Cc1ccc(C)c(S(=O)(=O)Nc2ccc(C(=O)N3CCOCC3)cc2)c1,-4,0,-2,-4,-2,1
COc1ccc(CCNC(=O)C2COc3ccccc3O2)cc1OC (configuration not stated),1,1,-6,-5,-17,10
Clc1ccc(CSc2nnc(-c3ccncc3)o2)c(Cl)c1,0,0,32*,14,0,11
SMILES,CHRM1 agonist,CHRM4 agonist,M4 PAM,CHRM4 antagonist,M1 antag,CHRM1 PAM
O=C(Nc1ccc(S(=O)(=O)N2CCCCC2)cc1)c1ccc(CN2CCc3ccccc3C2)cc1,-4,8,-16,40*,27,-12
CCc1nnc(NC(=O)CCN2C(=O)/C(=C/c3cc(OC)c(OC)c(OC)c3)SC2=S)s1,-2,2,15*,-28,-17,12
COCCN(C(=O)COC(=O)C12CC3CC(CC(Cl)(C3)C1)C2)c1c(N)n(Cc2ccccc2)c(=O)[nH]c1=O,-1,2,27*,-15,-8,13
CC(=O)c1ccc(OCCCC(=O)OCC(=O)N2CCN(S(=O)(=O)c3ccc(C)cc3C)CC2)cc1,3,23,-9,5,29*,-9
O=C1NC[C@H](c2ccccc2)OC(=O)[C@@H](Cc2ccc(F)cc2)CC/C=C/C[C@H]1CC(=O)N(CCO)Cc1ccccc1,-3,26,-12,20,32*,-16
CC(C)Oc1ccccc1/C=N/NC(=O)c1ccc(F)cc1,0,2,15,0,-22,22*
CCOC(=O)C1CCN(Cc2cccc(Oc3ccc(Cl)cc3)c2)CC1,-11,-1,-15,3,28*,-25
O=C(CNS(=O)(=O)c1ccc(Br)cc1)NC1CCCC1,-2,0,2,1,-5,4
COC(=O)c1cccc(NC(=O)CSc2nc(O)c(-c3ccccc3)c(=O)[nH]2)c1,0,1,24*,-5,0,11
Cc1cc(C)n(C(CC(=O)O)C(=O)O)n1 (configuration not stated),-3,0,-1,-1,5,4
COCCNC(=O)Cn1cnc2c(cnn2-c2ccc(C)cc2)c1=O,-4,0,-4,1,-11,10
Cc1ccc(S(=O)(=O)N(C)c2ccc(C(=O)Nc3ccc(C)cn3)cc2)cc1,-4,6,-1,-12,-6,-3
O=C(COc1ccccc1Cl)NC(=O)NC1CCCC1,-9,-1,-4,9,34*,-22
COc1ccc(NC(=O)c2nnn(CC(=O)Nc3ccccc3OC)c2N)c(OC)c1,-1,1,2,5,-18,8
Cc1ccccc1-n1nnnc1SCC(N)=O,-2,0,3,-4,-16,4
CN(CC(=O)Nc1ccc(Cl)cc1)C(=O)COc1ncnc2ccccc12,-5,1,-6,11,3,-4
CCOc1cc(/C=C2\CCCc3c2nc2ccccc2c3C(=O)O)ccc1OC,10,44*,-10,4,6,-2
COc1ccc(C(CNC(=O)CCNS(=O)(=O)c2ccccc2)N2CCOCC2)cc1 (configuration not stated),-4,0,-2,10,30*,-13
COc1ccc(NC(=O)CN(C)C(=O)c2c(C)nn(-c3ccccc3)c2Cl)cc1,-3,0,5,1,-6,3
CCOc1cc(C(=O)N(C)Cc2cc3cc(OC)ccc3[nH]c2=O)cc(OCC)c1OCC,-2,1,30*,-2,-17,6

# Source: PubChem BioAssay (The Scripps Research Institute Molecular Screening Center)
